In PubChem BioAssay (NCATS) one finds Potency and outcome data, which are given here for 45 compounds.

The target in assay [1] is N-terminal Xaa-Pro-Lys N-methyltransferase 1 (Homo sapiens) (UniProt Q9BV86). Briefly: qHTS Assay for Inhibitors of N-terminal methyltransferase 1 (NTMT1): LOPAC validation of the NTMT1 SAHH-coupled ThioGlo3 Assay (AID 1347143).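 Also: SAH from peptide methylation measured as thiol fluorescence via SAHH coupling and ThioGlo3; nearly all actives have a fitted effect of over 70% in size.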 Also: potency is read from the fitted curve at half-maximal effect. The method, boiled down:
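Steps: dispense 125nM NTMT1; pin-transfer test compounds at several concentrations, with 1uM RCC1-6 peptide as control; incubate 1 min; start with reagent holding 100uM SAM, 10uM SAHH, 15uM ThioGlo3; read at 0 and 30 min.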
(qHTS replaces the single test concentration by a dilution series.)

The test system of assay [2] is Zika virus NS2B-NS3 protease (unlinked). Briefly: Optimization of GU AMC qHTS for Zika virus inhibitors: Unlinked NS2B-NS3 protease assay (AID 1347151). Also: series mostly up to about 52 µM; nearly all actives have a fitted effect of over 80% in size. An outline of the steps:
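Noncovalent NS2B hydrophilic domain–NS3 protease complex (25 nM final) in 10 mM Tris-HCl pH 8.0, 0.01% Tween 20; AMC substrate, room temperature 15 min (~20% conversion); fluorescence change normalized, 4-parameter Hill fit.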

The subject of assay [3] is Zika virus NS2B-NS3 protease. In words: Primary screen GU AMC qHTS for Zika virus inhibitors (AID 1347154). Also: nearly all actives have a fitted effect of over 70% in size. An outline of the steps:
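Unlinked Zika NS2B hydrophilic domain–NS3 protease complex at 25 nM in 10 mM Tris-HCl pH 8.0, 0.01% Tween 20, with an AMC peptide substrate. Fluorescence change (340/450 nm) over 15 min at room temperature, normalized to controls, fitted to 4-parameter Hill.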

Assay [4] has as its system Zika virus NS2B-NS3 protease (linked construct). In words: Confirmatory screen NINDS AMC qHTS for Zika virus inhibitors (AID 1347152).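 Also: AMC fluorescence gain from cleaved Bz-Nle-KRR-AMC substrate over 15 min; top concentration of the series differs between compounds; nearly all actives have a fitted effect of over 70% in size.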 An outline of the steps: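 Linked NS2B-NS3 protease, 1 nM, in 10 mM Tris-HCl pH 8.0, 0.01% Tween 20; compounds preincubated 15 min at room temperature. Nle-KRR-AMC 10 microM (Km 18.3 µM); 15-min fluorescence change (340/450 nm) fitted to 4-parameter Hill.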

Assay [5] has as its system Zika virus NS2B-NS3 protease (unlinked complex). In words: Confirmatory screen GU AMC qHTS for Zika virus inhibitors (AID 1347153). Also: nearly all actives have a fitted effect of over 70% in size. The method, boiled down:
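Unlinked enzyme 25 nM, Tris pH 8.0/0.01% Tween 20; cpd 15 min RT, dark; + AMC substrate 10 µM (Km 18.3 µM); 340/450 nm read at t0 and 15 min; % inhibition → 4-param fit.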

Inconclusive results are not listed. Entries that show only a call come without a potency. A number with no mark means an inactive call. Active and inactive are the calls of the source. Calls follow the shape of the dose curve; as a rule, active = well fitted curve in the direction sought with a large enough effect; inconclusive = small, poorly fitted or top-dose-only effect, or another doubt; inactive = no such curve, though single readings can be large; an effect the other way counts as inactive or inconclusive.

Sequence of N-terminal Xaa-Pro-Lys N-methyltransferase 1 (Homo sapiens) (Q9BV86 whole entry, looked up): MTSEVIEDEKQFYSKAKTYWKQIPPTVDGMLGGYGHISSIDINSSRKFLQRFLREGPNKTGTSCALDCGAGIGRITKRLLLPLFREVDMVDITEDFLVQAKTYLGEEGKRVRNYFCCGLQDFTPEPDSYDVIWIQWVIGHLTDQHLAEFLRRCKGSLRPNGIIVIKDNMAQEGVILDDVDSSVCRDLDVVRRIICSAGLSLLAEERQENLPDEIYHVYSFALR

With `COCCCC/C(=N\OCCN)c1ccc(C(F)(F)F)cc1`, the Potency entry in assay [1] and in assay [2] was “inactive” throughout. Also, the compound was called inactive in assay [3].

As for `CCN1CCc2nc(N)oc2CC1`, the Potency in assay [1] is 56.2 µM (active). Moreover, the outcome in assay [4], in assay [5] and in assay [3] was inactive.

Take `C[C@]12CCC(=O)C=C1CC[C@@H]1[C@@H]2CC[C@@]2(C)[C@H]1CC[C@]2(O)C(=O)CO`: the Potency result in assay [1] and in assay [2] was “inactive” throughout. In addition, in assay [3], the compound was called inactive.

Turning to `Cc1nnc(SCC2=C(C(=O)O)N3C(=O)[C@@H](NC(=O)Cn4cnnn4)[C@H]3SC2)s1`, in assay [1], the Potency was 50.1 µM (active). In assay [2], the Potency result was “inactive”. Also, the compound was classed as inactive in assay [3].

Turning to `CN(C)CC/C=C1\c2ccccc2COc2ccccc21`, the Potency result in assay [1] and in assay [2] was “inactive” throughout. Also, in assay [3], the compound was called inactive.

`CCN(CC)CCNC(=O)c1ccc(NC(C)=O)cc1`: the Potency result in assay [1] and in assay [2] was “inactive” in each case. For the same compound, in assay [3], the compound was classed as inactive.

For the compound `Cc1ccc(Cl)c(Nc2ccccc2C(=O)O)c1Cl`, the Potency result in assay [1] is “inactive”. Also, the compound was classed as inactive in assay [3].

`Cc1nc2sccn2c(=O)c1CCN1CCC(=C(c2ccc(F)cc2)c2ccc(F)cc2)CC1`: the Potency result in assay [1] was “inactive”. In addition, the compound was called inactive in assay [4], in assay [5] and in assay [3].

As for `Nc1c2c(nc3ccccc13)CCCC2O` (stereo not given), the Potency result in assay [1] and in assay [2] was “inactive” throughout. In addition, in assay [3], the compound was classed as inactive.

Consider `COCCOC(=O)C1=C(C)NC(C)=C(C(=O)OC(C)C)C1c1cccc([N+](=O)[O-])c1` (stereo not given), for which the Potency entry in assay [1] is “inactive”. In addition, the result in assay [3] was inactive.

As for `CCCN(CCC)C(=O)C(CCC(=O)O)NC(=O)c1ccccc1` (stereo not given), the Potency result in assay [1] and in assay [2] was “inactive” each time. In assay [3], the call was inactive.

On to `CCN1CCC[C@H]1CNC(=O)c1c(O)c(Cl)cc(Cl)c1OC`, for which the Potency in assay [1] was 50.1 µM (active). Besides, the result in assay [3] was inactive.

On to `NC(N)=N/N=C/c1c(Cl)cccc1Cl`, for which the Potency result in assay [1] and in assay [2] was “inactive” throughout. The compound was classed as inactive in assay [3].

On to `COc1cc(C(=O)OCCCN2CCCN(CCCOC(=O)c3cc(OC)c(OC)c(OC)c3)CC2)cc(OC)c1OC`, for which the Potency result in assay [1] and in assay [2] was “inactive” throughout. Also, the outcome in assay [3] was inactive.

With `CNC1(C)C2CCC(C2)C1(C)C` (stereo not given), the Potency entry in assay [1] and in assay [2] was “inactive” throughout. Moreover, the outcome in assay [3] was inactive.

Regarding `CNCCC(Oc1ccccc1OC)c1ccccc1` (stereo not given), the Potency result in assay [1] and in assay [2] was “inactive” each time. Also, the outcome in assay [3] was inactive.

Turning to `Brc1c(NC2=NCCN2)ccc2nccnc12`, the Potency in assay [1] is 50.1 µM (active). In assay [2], the Potency result is “inactive”. The call in assay [3] was inactive.

With `CC(=O)[C@@]1(O)CC[C@H]2[C@@H]3CCC4=CC(=O)CC[C@]4(C)[C@H]3CC[C@@]21C`, the Potency result in assay [1] and in assay [2] was “inactive” each time. The call in assay [3] was inactive.

On to `COC(=O)[C@@H](N)Cc1ccc(O)c(O)c1`, for which the Potency result in assay [2] is “inactive”.

For `CC(C)(C)NCC(O)c1cc(O)cc(O)c1` (stereo not given), the Potency result in assay [1] and in assay [2] was “inactive” each time. In addition, in assay [3], the compound was classed as inactive.

With `Nc1ncn([C@@H]2O[C@H](CO)[C@@H](O)[C@H]2O)c(=O)n1`, the Potency entry in assay [1] and in assay [2] was “inactive” throughout. Besides, the call in assay [3] was inactive.

Regarding `CN1CCN(C2=Nc3ccccc3Oc3ccc(Cl)cc32)CC1`, the Potency result in assay [1] and in assay [2] was “inactive” throughout. For the same compound, in assay [3], the outcome was inactive.

On to `CCCCNC(=O)NS(=O)(=O)c1ccc(C)cc1`, for which the Potency entry in assay [1] and in assay [2] was “inactive” throughout. Also, the outcome in assay [3] was inactive.

As for `CC(N=C(NC#N)Nc1ccncc1)C(C)(C)C` (stereo not given), the Potency result in assay [1] and in assay [2] was “inactive” each time. The outcome in assay [3] was inactive.

`O=C(O)CN(CCN(CC(=O)O)CC(=O)O)CCN(CC(=O)O)CC(=O)O`: the Potency result in assay [1] and in assay [2] was “inactive” each time. The compound was classed as inactive in assay [3].

As for `CN(C)CCN(Cc1cccs1)c1ccccn1`, the Potency result in assay [1] and in assay [2] was “inactive” throughout. In addition, the result in assay [3] was inactive.

Take `CCCN(CCC)CCc1cccc2c1CC(=O)N2`: the Potency entry in assay [1] and in assay [2] was “inactive” in each case. Also, the result in assay [3] was inactive.

With `CC(C(=O)O)c1ccc(CC2CCCC2=O)cc1` (stereo not given), the Potency entry in assay [1] and in assay [2] was “inactive” each time. Besides, the result in assay [3] was inactive.

Take `CC(C)NNC(=O)c1ccncc1`: the Potency entry in assay [1] and in assay [2] was “inactive” in each case. Moreover, the compound was called inactive in assay [3].

Consider `CSc1ccc(C(=O)c2[nH]c(=O)[nH]c2C)cc1`, for which, in assay [2], the Potency result is “inactive”.

With `CNCCCN1c2ccccc2CCc2ccccc21`, the Potency result in assay [2] is “inactive”. The call in assay [3] was inactive.

With `Cc1cccc(C)c1NC(=O)C(C)N` (stereo not given), the Potency entry in assay [2] was “inactive”. Further, the compound was called inactive in assay [3].

Regarding `CCN(CC)CCOCCOC(=O)C1(c2ccccc2)CCCC1`, in assay [2], the Potency entry was “inactive”. Also, in assay [3], the result was inactive.

Consider `Fc1ccc(C(c2ccc(F)cc2)N2CCN(C/C=C/c3ccccc3)CC2)cc1`, for which the Potency entry in assay [2] is “inactive”. Further, the result in assay [3] was inactive.

On to `NC(=Nc1ccccc1)Nc1ccccc1`, for which, in assay [3], the compound was classed as inactive.

Regarding `COc1ccc(CN(CCN(C)C)c2ccccn2)cc1`, the Potency entry in assay [2] was “inactive”.

On to `CCO/C([O-])=N/c1c[n+](N2CCOCC2)no1`, for which the Potency entry in assay [2] was “inactive”. The compound was called inactive in assay [3].

Turning to `COCC(=O)O[C@]1(CCN(C)CCCc2nc3ccccc3[nH]2)CCc2cc(F)ccc2[C@@H]1C(C)C`, the Potency entry in assay [2] was “inactive”. The call in assay [3] was inactive.

Turning to `CN(C)C/C=C(/c1ccc(Br)cc1)c1cccnc1`, the Potency result in assay [2] is “inactive”. Further, in assay [3], the compound was classed as inactive.

For `COc1ccc2c(c1OC)C(=O)O[C@@H]2[C@H]1c2c(cc3c(c2OC)OCO3)CCN1C`, in assay [2], the Potency result was “inactive”. For the same compound, the result in assay [3] was inactive.

As to `CCc1cccc(N(C)C(N)=Nc2cccc3ccccc23)c1`, the Potency entry in assay [2] was “inactive”. Besides, the compound was classed as inactive in assay [3].

As for `OCCN1CCN(CC/C=C2/c3ccccc3Sc3ccc(C(F)(F)F)cc32)CC1`, the Potency result in assay [2] was “inactive”. Moreover, in assay [3], the compound was classed as inactive.

With `CC1=C(C)C(=O)C(CCCCC#CCCCC#CCO)=C(C)C1=O`, the compound was called inactive in assay [3].

As for `CCCCNc1c(C(=O)OCC)c(C)nc2c1cnn2CC`, the Potency result in assay [2] is “inactive”.

With `C#CCN(C)CCCOc1ccc(Cl)cc1Cl`, the Potency result in assay [2] is “inactive”.
